The values that follow come from the OligoGym collection.
Further: reference of the scale not given here.

The first assay deals with FASN. The experiment in a line: pooled miR-30 sensor sort-seq; sequence = guide strand. The following applies: shRNA.
For the sequence TTCATAGGTGACTTCCAGCAGC, the sensor-assay potency score (higher = more potent) is -0.213.

Sequence TTGTTGACATTGTACTCGGCGG registered a sensor-assay potency score (higher = more potent) of -1.03.

TTGGAGAGCAGCACACACCGGA came in with a sensor-assay potency score (higher = more potent) of -0.273.

Consider TTGTACTCGGCGGAGGACGTGC, for which the sensor-assay potency score (higher = more potent) was -0.733.

Sequence AAGAACTCCAGGTTGTCCCTGT had a sensor-assay potency score (higher = more potent) of 0.747.

In turn, TTCTCTGACACCTCGAAGGCAC gave a sensor-assay potency score (higher = more potent) of -0.474.

TAGAGGTGCTGAGCCAGCGGGC registered a sensor-assay potency score (higher = more potent) of -1.55.

Turning to TTGACAGCAGCCAAGTCGCGGA, the sensor-assay potency score (higher = more potent) is -0.675.

Take TTTCTCACAGATACGCTCCATG: the sensor-assay potency score (higher = more potent) was -0.419.

In turn, ATAGGTGACTTCCAGCAGCAGC had a sensor-assay potency score (higher = more potent) of -1.01.

TTCAGCTTGCCGGACCGCCGGG: the sensor-assay potency score (higher = more potent) is -0.801.

On to TTGAGCTGAAGCCTGCAGGCAG, for which the sensor-assay potency score (higher = more potent) is -0.315.

Take TTCTTTGATGCACTGTCCCCTC: the sensor-assay potency score (higher = more potent) is -0.75.

For TCGAAGAAGAAGGAGAGCCGGT, the sensor-assay potency score (higher = more potent) came out at 0.123.

On to TTGCACACCAGGAGGTCGGCGC, for which the sensor-assay potency score (higher = more potent) was -0.835.

A further assay concerns the target FBLIM1. The assay is described as above. The following applies: shRNA.
The sequence TTTCCTGTAGAAGTCGTCCAGG showed a sensor-assay potency score (higher = more potent) of -0.297.

In turn, TAATAAACCAGTAGACAGGAAA returned a sensor-assay potency score (higher = more potent) of -1.08.

The sequence TCTAAGTCTGCAATGAGTGAGG yielded a sensor-assay potency score (higher = more potent) of -0.617.

TTCTGGTAGAAGCTCTGCCCAG had a sensor-assay potency score (higher = more potent) of -1.24.

For TGAAGAGCTGCATAGGTGCAGC, the sensor-assay potency score (higher = more potent) is -0.713.

Regarding TAGACAGGAAACTCTGGCCCAG, the sensor-assay potency score (higher = more potent) is -0.916.

For the sequence TCTGGTAGAAGCTCTGCCCAGC, the sensor-assay potency score (higher = more potent) was -0.202.

TTGAAGAGCTGCATAGGTGCAG: the sensor-assay potency score (higher = more potent) is 0.627.

TTTCATGGAAGTTTCTTCCCAT: the sensor-assay potency score (higher = more potent) came out at 0.731.

TTCTCAACAGGTTCTGCCGGGG displayed a sensor-assay potency score (higher = more potent) of -0.331.

On to TTTCTCAACAGGTTCTGCCGGG, for which the sensor-assay potency score (higher = more potent) was 0.497.

With TCGACAGACAGGAGGATCCTGC, the sensor-assay potency score (higher = more potent) is -0.78.

For another assay, the target named is FBXL21. Described as above. The following applies: shRNA.
Take TGCATAACAACATTAACTCTAG: the sensor-assay potency score (higher = more potent) was -0.667.

TTGAGTTGATAAAAACAACTGT displayed a sensor-assay potency score (higher = more potent) of 0.22.

TAGAGTGTCACTATTATTGGCC registered a sensor-assay potency score (higher = more potent) of 0.27.

With TTTAATGATCTGCTGAATGAGA, the sensor-assay potency score (higher = more potent) is -0.579.

TTAACATGAGTCTCGCTTGAGA showed a sensor-assay potency score (higher = more potent) of -0.687.

In turn, TTCAGTGTGAATTTCATCTAGG had a sensor-assay potency score (higher = more potent) of 0.327.

On to AACAACATTAACTCTAGGGGAA, for which the sensor-assay potency score (higher = more potent) was -0.232.

As for TCACACAGTCTTACAAACCTGA, the sensor-assay potency score (higher = more potent) came to 0.117.

In turn, TAACAACATTAACTCTAGGGGA returned a sensor-assay potency score (higher = more potent) of -0.101.

Turning to TTCTTTGAAGAACGTCTCGAAT, the sensor-assay potency score (higher = more potent) is -1.19.

Take TCAAATTCAAACTTTCTCCAAA: the sensor-assay potency score (higher = more potent) was -0.476.
